From PubChem BioAssay
Hits are enriched below; roughly 2.4% of the tested compounds scored in any of these assays.
Pol beta inh – inhibitors of human DNA polymerase beta | P06746 | Pol beta primer extension/strand displacement, fluorescence kinetic | Potency, µM (doses to about 114 µM), inactives show at the top dose activity change, negative = inhibition, usual class: inhibitors | 340,000 tested, 1.3% active | AID 485314; also: % is scaled to controls: 0 for no effect and ±100 for the full control effect
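Curves were derived by four-parameter Hill fits of normalized qHTS data. The kinetic fluorescent primer-extension read was taken at 0 and 10 min after 50 nM substrate, following a 15 min room-temperature preincubation of 10 nM enzyme with compounds.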
FEN1 inhibitor – human FEN1 inhibition | 390,000 tested, 0.35% active | Recombinant FEN1 flap cleavage, fluorescence, 15 min | P39748 | Potency, µM (titrated, usually from 114 µM), without a hit: at the top dose activity change, negative = inhibition, most hits filed as inhibitors; also: % is scaled to controls: 0 for no effect and ±100 for the full control effect; nearly all actives have a fitted effect of over 65% in size
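Compounds are tested as a concentration series against 10 nM FEN1; after a 15 min room-temperature preincubation, 50 nM substrate starts cleavage, with plate reads at 0 and 15 min. Normalized responses are fitted by a Hill equation.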
POLK inh – DNA polymerase kappa (human) inhibition; Q9UBT6; purified Pol kappa, fluorescent DNA synthesis assay, 10 min; Potency, µM (top dose mostly 107 µM), for inactives: at the top dose activity, negative = inhibition, actives largely listed as inhibitors; 400,000 tested, 0.53% active; also: % is scaled to controls: 0 for no effect and ±100 for the full control effect
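Fluorescent qHTS in 1536-well format: enzyme (10 nM) and compound sat 15 min at room temperature before 50 nM substrate (final) was added. Signal taken at 0 and 10 min; no-enzyme buffer wells were negative controls.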
Pol iota inh – blocks human DNA polymerase iota activity; Q9UNA4; Pol iota fluorescent replication assay, 10 min; Potency, µM (titrated, usually from 115 µM), without a hit: at the top dose activity, negative = inhibition, hits mostly inhibitors; 390,000 tested, 1% active; AID 588590
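Fluorescent replication assay read twice, at 0 min and 10 min after adding 50 nM (final) substrate. Enzyme (10 nM) and compounds were first incubated 15 min at room temperature; enzyme-free buffer wells were negative controls.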
TDP1 inh – blocks human tyrosyl-DNA phosphodiesterase 1; recombinant TDP1, AlphaScreen DNA substrate cleavage; 350,000 tested, 0.28% active; Potency, µM (doses to about 130 µM), inactives show at the highest dose activity change, negative = inhibition, hits mostly inhibitors; also: % is scaled to controls: 0 for no effect and ±100 for the full control effect; nearly all actives have a fitted effect of over 40% in size
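Tdp1 1 nM final; 15 min RT w/ cpd; substrate 15 nM, 5 min; beads 10 ug/ml, 10 min; AlphaScreen read. Neg ctrl: no enzyme.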
Pol eta inh – blocks human DNA polymerase eta activity; Q9Y253; 390,000 tested, 1.2% active; recombinant Pol eta, fluorescent DNA replication assay; Potency, µM (top dose mostly 114 µM), for inactives: top-dose activity change, negative = inhibition, actives largely listed as inhibitors; also: % is scaled to controls: 0 for no effect and ±100 for the full control effect
Target sequence (Q9Y253 whole entry, looked up): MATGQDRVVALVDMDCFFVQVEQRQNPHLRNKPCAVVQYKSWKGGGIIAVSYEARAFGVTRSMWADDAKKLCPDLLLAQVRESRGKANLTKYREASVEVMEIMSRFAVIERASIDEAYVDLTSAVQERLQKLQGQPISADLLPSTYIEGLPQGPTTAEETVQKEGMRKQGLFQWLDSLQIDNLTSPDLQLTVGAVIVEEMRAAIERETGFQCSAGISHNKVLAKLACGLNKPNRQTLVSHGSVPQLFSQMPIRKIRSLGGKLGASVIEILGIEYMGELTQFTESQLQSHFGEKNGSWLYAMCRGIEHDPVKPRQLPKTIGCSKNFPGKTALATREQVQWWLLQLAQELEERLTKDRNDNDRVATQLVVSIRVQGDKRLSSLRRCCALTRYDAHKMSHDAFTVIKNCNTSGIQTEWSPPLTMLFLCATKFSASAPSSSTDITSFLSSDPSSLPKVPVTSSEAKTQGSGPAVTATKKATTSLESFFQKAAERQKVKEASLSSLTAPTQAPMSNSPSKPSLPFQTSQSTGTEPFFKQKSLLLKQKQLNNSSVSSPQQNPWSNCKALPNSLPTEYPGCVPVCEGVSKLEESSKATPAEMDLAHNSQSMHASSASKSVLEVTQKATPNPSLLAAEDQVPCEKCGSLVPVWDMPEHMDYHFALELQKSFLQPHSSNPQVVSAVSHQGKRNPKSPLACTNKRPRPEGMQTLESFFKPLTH
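Pol eta (10 nM) was preincubated with compounds for 15 min at room temperature, after which fluorescent replication substrate (50 nM final) was added to start the reaction. Fluorescence was read kinetically at 0 and 10 min.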
Active calls of the source: *; ? = inconclusive; . = not tested or not shown; [ ] = dose if it differs, or a comment. Calls follow the shape of the dose curve; as a rule, active = well fitted curve in the direction sought with a large enough effect; inconclusive = small, poorly fitted or top-dose-only effect, or another doubt; inactive = no such curve, though single readings can be large; an effect the other way counts as inactive or inconclusive. Potency is read from the fitted curve at half-maximal effect.

SMILES	Pol beta inh	FEN1 inhibitor	POLK inh	Pol iota inh	TDP1 inh	Pol eta inh
C1=Nc2ccccc2/C1=C/c1c[nH]c2ccccc12	.	-7%	-13%	80%	.	.
O=C(N=NC(=O)c1ccco1)c1ccc2c(O)n(N3C(=O)c4ccccc4C3=O)c(O)c2c1	45µM*	-9%	-15%	-13%	3%	?
Cc1cc(C)cc(NC(=O)CCc2nnc3n(C)c(=O)c4sccc4n23)c1	0%	10%	6%	-11%	-9%	5%
O=C(COc1cccnc1[N+](=O)[O-])c1ccc(Cl)s1	32µM*	?	79µM*	11µM*	1%	45µM*
COc1cccc(-n2c(SCC(=O)Nc3cccc(Cl)c3)nc3c(oc4ccccc43)c2=O)c1	10%	-7%	1%	-3%	4%	-19%
COc1ccc(CN(Cc2ccccc2)C(=O)CN2CCN(C)CC2)cc1COc1ccc(NC(C)=O)cc1	.	-23%	-11%	?	-8%	.
O=C(CSc1ncnc2ccccc12)NCc1ccco1	25µM*	3%	-7%	?	?	?
O=C(COc1ccc2oc(-c3ccco3)cc(=O)c2c1)N1CCCCC1	?	7%	-3%	?	56µM*	-27%
CC(=O)Oc1cc2c3c(c1)/C(=C1/SC(=S)NC1=O)C(=O)N3C(C)(C)C=C2C	?	?	-22%	?	15%	79µM*
CCCCCNC(=O)c1ccc2c(=O)n(CCOC)c(=O)[nH]c2c1	-1%	5%	-3%	20%	1%	-17%
Cc1cccc(-c2nc(SCC(=O)Nc3ccc4c(c3)OCO4)c(-c3ccccc3)[nH]2)c1	-4%	-1%	-24%	-6%	10%	-17%
CN1CCc2ccc3c4c2[C@]1(C)Cc1cccc(c1-4)OCO3	.	.	.	.	15%	.
CCOC(=O)C1CCN(c2cc3c(cc2NC(=O)c2ccc(OC)c(OC)c2)n(C)c(=O)n3C)CC1	61%	-20%	-8%	30%	2%	50µM*
CN(C)c1ccc(C2=Cc3ccccc3C2)cc1	.	-8%	?	?	.	.
O=C(NCCO)c1ccc2nc(-c3ccco3)c(-c3ccco3)nc2c1	50µM*	45µM*	25µM*	2.5µM*	.	3.5µM*
CCOC(=O)Cc1csc(NC(=O)CSc2nc(-c3ccccc3)c(C#N)c(=O)[nH]2)n1	14%	-2%	3%	-9%	-3%	-7%
CC(C)NC(=O)COC(=O)c1ccccc1OCC(=O)Nc1ccc(Br)cc1	.	-4%	11%	-23%	.	.
CC1C(=O)N(Cc2cn(Cc3ccco3)nn2)CCS(=O)(=O)N1Cc1ccc(-c2ccncc2)cc1 (configuration not stated)	.	.	.	.	.	50µM*
c1coc(CSSCc2ccco2)c1	.	?	8.9µM*	?	0%[56.1 µM]	20µM*
COc1ccc([C@H]2[C@H](c3ccccc3)C(=O)N2Cc2ccccc2)cc1COc1ccc(NC(C)=O)cc1	.	.	.	.	0%	.
O=C(Nc1ccc(C(F)(F)F)cc1)C1(c2cccs2)CCOCC1	19%	-17%	-7%[60.1 µM]	-16%	-3%	-14%
CNc1cccccc1=S	16µM*	-10%	79µM*	10µM*	3.5µM*	?
COC1=C(Br)C(=O)c2ncccc2C1=O	.	?	-11%	1.3µM*	.	3.2µM*
COc1ccccc1N(/N=C1\Sc2ccccc2C1=O)C(C)=O	2%	-18%	2%	?	.	89µM*
COc1cccc(C(c2c(C)[nH]n(-c3ccccc3)c2=O)c2c(C)[nH]n(-c3ccccc3)c2=O)c1O	26%	-26%	-19%	1µM*	0%	9%
SMILES	Pol beta inh	FEN1 inhibitor	POLK inh	Pol iota inh	TDP1 inh	Pol eta inh
COc1cccc(OCc2cc(/C=N/Nc3ccc(C(=O)O)cc3)ccc2OC)c1	-3%	-24%	-13%	8%	3%	50µM*
O=C(O)c1ccc(S(=O)(=O)N(CCc2ccccc2)Cc2ccc(Cl)cc2)cc1	50µM*	-15%	-12%	1%	.	0%
COc1ccc(CCN2CC(C(=O)NCCc3ccc(C)cc3)CC2=O)cc1OC (configuration not stated)	?	4%	?	79µM*	-10%	?
O=C1/C(=C/c2cccnc2)CC/C1=C\c1cccnc1	0%	-3%	-8%	12%	6%	-9%
N=c1nc(-c2ccccc2)n(-c2ccccc2)s1	.	89µM*	-7%	-5%	.	.
COc1ccc(Br)cc1CNC(=O)C1COc2ccccc2C1 (configuration not stated)	23%	-8%	-5%[60.1 µM]	0%	3%	-9%
Cc1c(NC(=O)c2ccc(N3CCCC3)c([N+](=O)[O-])c2)cccc1-c1nc2ccccc2s1	2%	-7%	1%	79µM*	5%	7%
CN1C(=O)c2ccccc2Sc2ccc(NC(=O)Cc3c(F)cccc3Cl)cc21	20µM*	-15%	-10%[60.1 µM]	?	2%	-15%
C/C(=N\NC(=O)c1ccc(CSc2nc(C)cc(C)n2)cc1)c1ccco1	56µM*	3%	-24%	103%	8%	-8%
COC(=O)c1ccc(/C=C2\CCn3c2nc2cc(C(=O)O)ccc2c3=O)cc1	7%	-2%	-3%	?	.	-3%
CCCN(C(=O)COC(=O)c1cc(CC)c(C)s1)c1c(N)n(Cc2ccccc2)c(=O)[nH]c1=O	.	-11%	?	40µM*	2%[0.505 µM]	18µM*
N#C/C(=C\c1ccc(OC(=O)c2cccs2)cc1)c1nc2ccccc2[nH]1	35µM*	1%	-44%	34%	-4%	?
CCCCCCCCCCCCCCOc1ccc(C(=O)O)o1	.	.	12µM*	.	40µM*	.
CC(C)C[C@H](NC(=O)CNC(=O)[C@H](C)NC(=O)[C@H](CC(C)C)NC(=O)[C@H](CCCNC(=N)N)NC(=O)[C@H](Cc1cnc[nH]1)NC(=O)[C@@H](NC(=O)[C@@H](N)C(C)C)[C@@H](C)O)C(=O)N[C@@H](CC(C)C)C(=O)N[C@@H](CO)C(=O)N[C@@H](CCCNC(=N)N)C(=O)N[C@@H](CO)C(=O)NCC(=O)NCC(=O)N[C@H](C(=O)N[C@H](C(=O)N[C@@H](CCCCN)C(=O)N[C@@H](CC(N)=O)C(=O)N[C@@H](CC(N)=O)C(=O)N[C@@H](Cc1ccccc1)C(=O)N[C@H](C(=O)N1CCC[C@H]1C(=O)N[C@H](C(=O)N[C@@H](CC(N)=O)C(=O)N[C@H](C(=O)NCC(=O)N[C@@H](CO)C(=O)N[C@@H](CCCCN)C(=O)N[C@@H](C)C(=O)N[C@@H](Cc1ccccc1)C(N)=O)C(C)C)[C@@H](C)O)C(C)C)C(C)C)C(C)C	.	.	13%[60.1 µM]	.	8%	.
CCC1C/C(=C\c2cccnc2)C(=O)/C(=C/c2cccnc2)C1 (configuration not stated)	0%	-6%	-6%	22µM*	3%	11µM*
CCc1cccc(C)c1Nc1c(-c2cccs2)nc2nc(C)cc(C)n12	2%	-12%	-11%	20%	5%	-9%
CC(=O)O[C@H]1C[C@@]2(C)[C@H](C[C@@H](O)[C@H]3[C@@]4(C)CC[C@@H](O)[C@@H](C)[C@H]4CC[C@@]32C)C1=C(CCC=C(C)C)C(=O)O	.	.	-11%[12 µM]	.	18%[21 µM]	.
CC(C)(C)c1ccc(C(=O)NCC(=O)OC(C(=O)Nc2cc(C(F)(F)F)ccc2Cl)c2ccccc2)cc1 (configuration not stated)	.	.	.	.	0%	.
O=S(=O)(Cc1ccccc1)N1CCN(c2nc(-c3cccs3)nc3ccccc23)CC1	.	10%	-7%	9%	1%	.
